According to PubChem BioAssay AID1159580 (chemical genetic matrix, 2015):
The campaign covered roughly 5,500 compounds. About 2,000 (36%) were called active. Another 18% or so got no clear call; they are omitted. Cut-off read from the data, not from the text of the source: active = normalized growth mostly below about 0.91 (no sharp cut-off); inconclusive = no clear call, values can overlap the other calls; inactive = mostly above about 0.92. The list shows a part of the results.

Test: chemical genetic growth profiling, strain panel (AID 1159580);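 note: tested at 20 µM; growth read once vehicle control cultures reached saturation at 30 °C; 1 = growth at the plate median or of vehicle wells; lower values mean less growth of the strain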
Conditions: growth OD

Measured: normalized growth

Cc1cc(C)c2c(-n3cccc3)c(C(=O)c3ccc(Cl)cc3)sc2n1
inactive: S. cerevisiae deletion strains, locus YAL013W, strain DEP1, stronger effect = lower value 0.996 | S. cerevisiae deletion strains, locus YBR229C, strain ROT2, stronger effect = lower value 1.01 | S. cerevisiae deletion strains, locus YCL061C, strain MRC1, stronger effect = lower value 1 | S. cerevisiae deletion strains, locus YDL101C, strain DUN1, stronger effect = lower value 0.979 | S. cerevisiae deletion strains, locus YDR150W, strain NUM1, stronger effect = lower value 0.9 | S. cerevisiae deletion strains, locus YEL061C, strain CIN8, stronger effect = lower value 1 | S. cerevisiae deletion strains, locus YGR078C, strain PAC10, stronger effect = lower value 1.01 | S. cerevisiae deletion strains, locus YGR229C, strain SMI1, stronger effect = lower value 0.99 | S. cerevisiae deletion strains, locus YHR030C, strain SLT2, stronger effect = lower value 0.884 | S. cerevisiae deletion strains, locus YHR087W, strain rtc3, stronger effect = lower value 0.98 | S. cerevisiae deletion strains, locus YJL187C, strain SWE1, stronger effect = lower value 1.01 | S. cerevisiae deletion strains, locus YJR043C, strain POL32, stronger effect = lower value 1.01 | S. cerevisiae deletion strains, locus YJR075W, strain HOC1, stronger effect = lower value 0.987 | S. cerevisiae deletion strains, locus YLR039C, strain RIC1, stronger effect = lower value 0.903 | S. cerevisiae deletion strains, locus YLR058C, strain SHM2 (second series), stronger effect = lower value 1.01 | S. cerevisiae deletion strains, locus YLR085C, strain ARP6, stronger effect = lower value 0.961 | S. cerevisiae deletion strains, locus YLR262C, strain YPT6, stronger effect = lower value 0.95 | S. cerevisiae deletion strains, locus YML094W, strain GIM5, stronger effect = lower value 0.935 | S. cerevisiae deletion strains, locus YMR219W, strain ESC1, stronger effect = lower value 1.01 | S. cerevisiae deletion strains, locus YMR263W, strain SAP30, stronger effect = lower value 0.997 | S. cerevisiae deletion strains, locus YMR307W, strain GAS1, stronger effect = lower value 0.891 | S. cerevisiae deletion strains, locus YNL153C, strain GIM3, stronger effect = lower value 0.984 | S. cerevisiae deletion strains, locus YNL298W, strain CLA4 (second series), stronger effect = lower value 0.984 | S. cerevisiae deletion strains, locus YNL322C, strain KRE1, stronger effect = lower value 0.997 | S. cerevisiae deletion strains, locus YNR030W, strain Alg12, stronger effect = lower value 0.95 | S. cerevisiae deletion strains, locus YPL055C, strain LGE1, stronger effect = lower value 0.957 | S. cerevisiae deletion strains, locus YPL241C, strain CIN2, stronger effect = lower value 1 | S. cerevisiae deletion strains, locus YPR135W, strain CTF4, stronger effect = lower value 0.893 | S. cerevisiae strains, strain wild type, stronger effect = lower value 0.986
